These entries were drawn from the full list.
aSyn UTR act: Activators via SNCA 5'UTR binding, MLPCN. activity score, % (tested at 7.5 µM), hits read low. alpha-synuclein 5'UTR reporter, activators screen. 300,000 tested, 7.1% active. AID 1814, 2009; in the data active means activity score below about -60%
An asterisk follows results filed as active.

SMILES	aSyn UTR act
N/C(=N\OC(=O)CSc1ccccc1)c1ccc([N+](=O)[O-])cc1	-121*
Cc1cccc2cc(/C=N/Nc3ccc(C(=O)O)cc3)c(Cl)nc12	-197*
Cc1nc2cc(NC(=O)Nc3ccc(Br)cc3)ccc2o1	-192*
COc1cccc(NC(=O)c2cccc(C)c2[N+](=O)[O-])c1	-76*
CC(C)(C)c1ccc(NC(=O)c2c(F)cccc2Cl)cc1	-101*
Oc1ccccc1-c1cc(-c2ccco2)[nH]n1	-256*
Cc1ccc(NC(=O)c2ccc(OC(=O)c3cc4ccccc4o3)cc2)cc1	-124*
Cc1ccc(-c2nnc(NC(=O)c3ccco3)s2)cc1	-84*
CCC(=O)Nc1ccc2c(c1)C(=O)c1ccccc1C2=O	-245*
COc1ccc2oc(C(=O)OCC(=O)NCCN3C(=O)CSC3=O)c(C)c2c1	-71*
BrC(=C\c1ccccc1)/C=N/N1CCN(c2ccccc2)CC1	-65*
COc1ccc(-c2nnc(NC(=O)c3ccc4c(c3)OCCO4)o2)cc1	105
O=[N+]([O-])c1ccccc1/C=N/N1CCN(Cc2ccccc2)CC1	-101*
CCOc1ccccc1-c1nc(-c2ccc(NC(=O)c3ccc(Br)o3)cc2)no1	-136*
CS(=O)(=O)c1ccc2nc(NC(=O)c3cccc(Cl)c3)sc2c1	-72*
COc1cccc(NC(=O)c2cnn(-c3ccccc3)c2C)c1	-91*
c1ccc(CCSc2ncnc3nc[nH]c23)cc1	-75*
CC(C)N(C(C)C)S(=O)(=O)c1ccc(N2CCc3ccccc3C2)nc1	-150*
O=C(N/N=C/c1ccccn1)c1cc(-c2ccc3ccccc3c2)n[nH]1	-161*
COc1ccccc1C(=O)Nc1nnc(CCc2ccccc2)s1	-213*
CN(C)CCN(C(=O)c1ccc2c(c1)CCCC2)c1nc2cc3c(cc2s1)OCCO3	-75*
COc1ccc(C2CC(=O)c3ccccc3O2)cc1 (stereo not given)	-147*
O=C(Nc1ccc(F)cc1)Nc1ccc2ccccc2n1	-106*
COc1ccc2[nH]c(C(=O)N/N=C/c3ccccc3OC)cc2c1	-119*
O=C(CCN1C(=O)/C(=C\C=C\c2ccccc2)SC1=S)Nc1ccc(C(=O)O)cc1	-69*
SMILES	aSyn UTR act
COc1cc2ccccc2cc1C(=O)Nc1ccc(C)cc1	-186*
O=C(N/N=C/c1ccc(Br)s1)c1ccccn1	-96*
CCN1C(=O)/C(=C\N2CCCCCC2)SC1=S	-112*
C/C(=N\NC(=O)c1c(C)nc2ccccn12)c1ccc(C(C)(C)C)cc1	-98*
Cc1ccc2[nH]c3c(c2c1)CC/C(=C/c1ccccc1)C3=O	-194*
Fc1ccc(CNc2ccccn2)cc1	-78*
COc1ccc(O)c(/C=N/NC(=O)c2c(C)nnn2-c2nonc2N)c1	64
Cc1ccc(-c2csc(NC(=O)c3ccc(-c4ccccc4)cc3)n2)o1	-122*
Cc1ccnc(NC(=O)CCc2c[nH]c3ccccc23)c1	-71*
COc1ccc(-c2nc(CCl)cs2)cc1	-142*
O=C(Nc1ccc2c(c1)CCC2)c1ccc(F)c(S(=O)(=O)N2CCOCC2)c1	-74*
C#Cc1cccc(NC(=O)c2ccc(Cl)cc2Cl)c1	-185*
Cc1cccc(NC(=O)/C=C/c2cccs2)n1	-108*
N#Cc1nc(-c2ccc(Cl)cc2)oc1NCCc1ccccn1	-156*
O=S(=O)(NCc1cn2ccccc2n1)c1cccs1	-64*
C=CCc1c(C)nc(SC)nc1Nc1ccc(C(C)=O)cc1	-76*
CCOc1ccc(C2=Nn3c(nnc3-c3ccc(OC)cc3)SC2)cc1	84
Cc1ccc(OCc2cc(C(=O)N(C)CC3CCOCC3)no2)cc1C	-104*
C=CCNC(=O)c1ccc(-c2nc(-c3ccccc3)cs2)cc1	-102*
c1ccc(-n2cnc3cc(NCc4cccs4)ccc32)cc1	-167*
COc1ccc(-n2ncc3c(NCc4cccs4)ncnc32)cc1	-171*
Nc1nonc1-n1nnc(C(=O)N/N=C/c2cc(Br)ccc2O)c1CNc1ccccc1	70
COc1ccc(-c2nnc(SCC(=O)N3CCCC3)o2)c(OC)c1	-83*
Fc1cccc(/C=N/Nc2ncnc3nc[nH]c23)c1	-93*
Clc1c(CSc2nc3ccccc3o2)nc2ccccn12	-117*
SMILES	aSyn UTR act
COc1cc(Cl)ccc1OCc1cc(C(=O)N(C)Cc2cccc3cnccc23)no1	-77*
Cc1ccc(C(=O)COc2ncnc3cc(Cl)ccc23)cc1	-76*
NS(=O)(=O)c1ccc(CCNC(=O)c2ccc3ccccc3n2)cc1	-83*
CCc1ccn2cc(-c3ccc4c(c3)OCO4)nc2c1	107
COc1ccc(-c2csc(NC(=O)CSc3nc(C)cs3)n2)cc1	-153*
Cn1cc(Cl)c(C(=O)Nc2nc3ccc([N+](=O)[O-])cc3s2)n1	-68*
Cc1cccc(-c2cnn(-c3cccc([N+](=O)[O-])c3)c2N)c1	-75*
CCOc1ccc(N=C(/C(C(=O)C(=O)N2CCOCC2)=C(\O)c2ccccc2)c2ccccc2)cc1	-151*

Bioassay records (PubChem)
